Where “and” joins values, the source holds several entries; their conditions need not be identical. Equal entries are not always repeated. Calls of active or inactive are those of the source.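 How the source made its calls: active means inhibition at or above 50% relative to wild type and mutant plate controls; inactive means inhibition below 50%.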

A short description of this assay: inhibitors of Chlamydomonas gravitaxis, primary screen, whole organism, Chlamydomonas reinhardtii, WT vs cilia-less mutant, absorbance, 96-well (AID 463189).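 Further: 0% = wild type cc124 cells in DMSO and 100% = ciliumless bld1 mutant cells.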 The note with it: OD600 absorbance, 2 days, at 10 µM, hits give high values.
Usually inhibition stands for the relative decrease from the control value, in per cent. Regarding `CCCCCCCCCCCCCCCC(=O)OC(CC(=O)O)C[N+](C)(C)C` (stereo not given), the inhibition is 2.15% (inactive).
Take `CN(C)CCOC(=O)COc1ccc(Cl)cc1`: the inhibition is 5.22% (inactive).
Turning to `O=C(Nc1cc(C(=O)Nc2ccc(S(=O)(=O)O)cc2S(=O)(=O)O)cc(C(=O)Nc2ccc(S(=O)(=O)O)cc2S(=O)(=O)O)c1)Nc1cc(C(=O)Nc2ccc(S(=O)(=O)O)cc2S(=O)(=O)O)cc(C(=O)Nc2ccc(S(=O)(=O)O)cc2S(=O)(=O)O)c1`, the inhibition was 10.7% (inactive).
`Fc1ccc(CN(C2=NCCN2)c2c(Cl)cccc2Cl)cc1`: the inhibition was -0.588% (inactive).
As for `CCn1ccnc1CC1COc2ccccc2O1` (stereo not given), the figure is 5.81% (inactive); as for `CCN(CC)C(C)C(=O)N1c2ccccc2Sc2ccccc21` (stereo not given), 40.1% (inactive).
As for `CC[C@H](C)C(=O)O[C@H]1CCC=C2C=C[C@H](C)[C@H](CC[C@@H]3C[C@@H](O)CC(=O)O3)[C@H]21`, the figure is 9.46% (inactive); as for `NC(=S)NCCCC(N)C(=O)O` (stereo not given), 0.102% (inactive).
With `O=C(O)c1ccccc1Nc1ccccc1`, the inhibition was 8.09% (inactive).
As for `COc1ccccc1N1CCN(CCN(C(=O)C2CCCCC2)c2ccccn2)CC1`, the figure is 9.85% (inactive).
For `O=C1CCC(N2C(=O)c3ccccc3C2=O)C(=O)N1` (stereo not given), the inhibition was 10.8% (inactive).
As for `O=C(O)/C=C/c1cnc[nH]1`, the figure is 1.11% (inactive); as for `O=c1c(-c2ccc(O)cc2)coc2cc(O)cc(O)c12`, -5.08% (inactive).
As for `Cc1ccc(OCC(O)C(C)NC(C)C)c2c1CCC2` (stereo not given), the figure is -3.42% (inactive).
As to `CC(=O)[C@@]1(O)CC[C@H]2[C@@H]3CCC4=CC(=O)CC[C@]4(C)[C@H]3CC[C@@]21C`, the inhibition is -1.04% (inactive).
For the compound `C[C@H]1O[C@@H](n2cc(F)c(=O)[nH]c2=O)[C@H](O)[C@@H]1O`, the inhibition is 2.48% (inactive).
Take `NC(=O)c1cnccn1`: the inhibition is 1.54% (inactive).
As for `CC1CCN=C(N)S1` (stereo not given), the figure is 0.783% (inactive).
Regarding `CCOC(=O)Nc1ccc(NCc2ccc(F)cc2)nc1N`, the inhibition is 3.93% (inactive).
As for `O=C(O)C1CN(CCCP(=O)(O)O)CCN1` (stereo not given), the figure is -0.924% (inactive); as for `N=C1Sc2ccccc2C2=NCCCN12`, 9.36% (inactive); as for `O=C(O)[C@@H]1C[C@@H](C(=O)O)N1`, -5.37% (inactive).
For `C[C@]12CC[C@@H]3c4ccc(O)cc4CC[C@H]3[C@@H]1CC[C@@H]2O`, the inhibition was 5.14% (inactive).
Regarding `CCCN(CCc1ccccc1)C1CCc2c(O)cccc2C1` (stereo not given), the inhibition is 5.13% (inactive).
As for `CCCCN1CCC(COC(=O)c2cc(Cl)c(N)c3c2OCCO3)CC1`, the figure is -6.29% (inactive).
As for `CCCCS(=N)(=O)CCC(N)C(=O)O` (stereo not given), the figure is -0.023% (inactive); as for `N#C/C(=C\c1ccc(O)c(O)c1)C(=O)NCCc1ccccc1`, -1.25% (inactive); as for `N=C(N)SCCc1cccc(CCSC(=N)N)c1`, 2.04% (inactive).
`Cn1c(=O)[nH]c2ncn(C)c2c1=O`: the inhibition is -7.51% (inactive).
In the case of `COc1ccc2c(c1)c(CC(=O)N1CCOCC1)c(C)n2C(=O)c1ccc(Cl)cc1`, the inhibition was 6.6% (inactive).
For `Cc1cccc(C#Cc2ccccc2)n1`, the inhibition was 8.4% (inactive).
For `Cc1cccc(C2CN(C)CCc3c2cc(O)c(O)c3Cl)c1` (stereo not given), the inhibition is 3.56% (inactive).
Take `Nc1ncnc2c1ncn2[C@@H]1O[C@H](C(=O)NC2CC2)[C@H](O)C1O` (stereo not given in full): the inhibition is 7.98% (inactive).
As for `Cn1ccc2cc3c(cc21)CCN3C(=O)Nc1cccnc1`, the figure is 9.75% (inactive); as for `NCCSSCCN`, 6.01% (inactive); as for `CCn1c(=O)[nH]c2cc(Cl)c(Cl)cc21`, 1.13% (inactive).
In the case of `CC[C@@H](C)[C@H]1O[C@]2(CC[C@@H]1C)C[C@@H]1C[C@@H](C/C=C(\C)[C@@H](O[C@H]3C[C@H](OC)[C@@H](O[C@H]4C[C@H](OC)[C@@H](O)[C@H](C)O4)[C@H](C)O3)[C@@H](C)/C=C/C=C3\CO[C@@H]4[C@H](O)C(C)=C[C@@H](C(=O)O1)[C@]34O)O2`, the inhibition is 22.3% (inactive).
Consider `CC(C)NCC(O)c1ccc(O)c(O)c1` (stereo not given), for which the inhibition is -5.24% (inactive) and 12.5% (inactive).
As for `COc1ccccc1N1CCN(CCCCNC(=O)c2ccc3ccccc3c2)CC1`, the figure is 6.15% (inactive).
Turning to `CCCCCCCCCCCCCCCC(=O)NCCO`, the inhibition was 8.85% (inactive).

For the origin of these results see PubChem BioAssay.
